Screens deposited in PubChem by several laboratories.
Hits are enriched below; roughly 2.6% of the tested compounds scored in any of these assays.
ABCB6 inh MLPCN: inhibitors of human ABC transporter ABCB6 | Q9NP58 | K562-ABCB6 porphyrin accumulation, flow cytometry, 1 h; stronger effect = lower value | fluorescence ratio to DMSO, % at 10 µM | hit rate 0.19% among 360,000;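 active = fluorescence ratio to DMSO below 75%, the collection mean minus 3 SD; inconclusive = too few cells collected in the well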;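 note: signal is porphyrin accumulated inside mitochondria; lower ratio means ABCB6 inhibition with less porphyrin fluorescence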
PHOSPHO1 inh: PHOSPHO1 (human) inhibition. Q8TCT1. hit rate 1.1% among 290,000. recombinant PHOSPHO1, absorbance phosphatase assay. inhibition, % at 13.3 µM; in the data active = inhibition above about 60%
PABP FP inh: blocks human PABP binding to poly(A) RNA | P11940 | fluorescence polarization | calls only at 35 µM | hit rate 1% among 290,000;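 note: calls also rest on retests at 20 µM and on dose response follow-up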
Target sequence (P11940 whole entry, looked up): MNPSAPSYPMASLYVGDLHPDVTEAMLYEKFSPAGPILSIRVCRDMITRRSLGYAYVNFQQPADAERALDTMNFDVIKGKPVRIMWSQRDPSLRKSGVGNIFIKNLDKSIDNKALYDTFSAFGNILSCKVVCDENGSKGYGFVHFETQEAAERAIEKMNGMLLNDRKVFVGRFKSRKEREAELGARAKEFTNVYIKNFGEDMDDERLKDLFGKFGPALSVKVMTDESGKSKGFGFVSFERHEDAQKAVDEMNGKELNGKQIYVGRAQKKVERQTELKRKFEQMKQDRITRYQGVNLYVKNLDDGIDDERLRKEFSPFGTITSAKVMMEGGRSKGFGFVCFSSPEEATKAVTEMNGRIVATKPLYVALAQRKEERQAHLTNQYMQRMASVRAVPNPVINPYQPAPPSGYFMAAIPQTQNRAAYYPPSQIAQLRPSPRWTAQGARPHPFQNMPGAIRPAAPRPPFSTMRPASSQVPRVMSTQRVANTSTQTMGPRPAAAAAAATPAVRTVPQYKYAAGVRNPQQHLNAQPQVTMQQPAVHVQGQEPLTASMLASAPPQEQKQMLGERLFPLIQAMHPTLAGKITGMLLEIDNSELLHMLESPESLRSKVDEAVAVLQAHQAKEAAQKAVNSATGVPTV
MLLE-PAM2 inh: inhibitors of microRNA-mediated deadenylation, human PABP1 MLLE binding; P11940; GST-MLLE / FITC-PAM2 fluorescence polarization; inhibition, % at 20 µM; hit rate 0.36% among 360,000; AID 588489; in the data active = inhibition above about 35%, passing the limit was not always enough
AI-2 QS mod: modulates the Vibrio harveyi AI-2 quorum sensing system | Vibrio harveyi JMH597 AI-2 luminescence/OD600 ratio, 9 h; stronger effect = lower value; strain lacks LuxN and CqsS sensors; 0 = neutral-control median | activity change, % at 7.5 µM | hit rate 0.4% among 300,000 | AID 2094; in the data active = activity change below about -75%, passing the limit was not always enough; inconclusive = no clear call, values can overlap the other calls;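 note: luminescence divided by OD600 gain over 9 h not by final OD600 alone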
eIF4H FP inh: inhibitors of RNA binding by human eIF4H; Q15056; eIF4H fluorescence polarization binding assay; inhibition, % at 35 µM; hit rate 0.94% among 290,000; AID 2012;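 note: calls also rest on retests at 20 µM and on dose response follow-up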
A number is an active result; - = inactive; ? = inconclusive; . = not tested or not shown; + = active, no number. Unless noted, the rule behind the calls is not given here.

SMILES	ABCB6 inh MLPCN	PHOSPHO1 inh	PABP FP inh	MLLE-PAM2 inh	AI-2 QS mod	eIF4H FP inh
O=C(O)Cn1cc(/C=C2\C(=O)NC(=O)N(Cc3ccco3)C2=O)c2ccccc21	-	-	+	-	-	?
Cn1cccc1/C=C1/C(=O)NC(=O)N(Cc2ccccc2)C1=O	-	-	-	-	-	?
CN1C(=O)NC(=O)/C(=C/c2ccc([N+](=O)[O-])s2)C1=O	-	-	+	-	-	63.7
O=C(O)c1ccc2c(c1)C1C(Cl)C(Sc3ccccc3[N+](=O)[O-])CC1C(c1cccc([N+](=O)[O-])c1)N2 (configuration not stated)	-	-	-	-	.	-
Cc1ccc2c(c1Cl)NC(C(=O)O)C1CC(Sc3ccccc3[N+](=O)[O-])C(Cl)C21 (configuration not stated)	-	-	+	-	-	87.0
CC(C)CN1Cc2ccccc2-n2nncc2C1	-	.	.	-	.	.
Cc1ccccc1-c1ccc2c(c1)C1c3c(-c4ccccc4)nnn3-c3ccccc3C(=O)N1CC2 (configuration not stated)	-	.	.	-	.	.
Cn1cccc1/C=C1\C(=O)NC(=O)N(Cc2ccccc2)C1=O	-	-	+	-	-	?
Cc1ccc(NC(=O)CC[C@H]2O[C@@H](n3cnc4c(NC(=O)c5ccccc5)ncnc43)[C@H](O)[C@@H]2O)cc1C	-	.	.	-	.	.
CCN(CC)C(=O)c1ccc2c(c1)C1C=CCC1C(C(=O)O)N2 (configuration not stated)	-	-	+	-	-	85.4
Cc1cccc(C)c1-n1nnnc1C(C1CC1)N1CCC2(CC1)C(=O)NCN2c1ccccc1 (configuration not stated)	-	.	.	-	.	.
C=C1C(=O)OC2CC3(C)OC3C3OC3C3=CC(OC3=O)C12 (configuration not stated)	36.0	.	.	-	.	.
S=P(NCCSCc1ccccc1)(N1CC1)N1CC1	-	.	.	-	.	.
CCN1C(=O)NC(=O)/C(=C\c2cn(CC(=O)O)c3ccccc23)C1=O	.	-	?	.	-	?
CN(C)CP(=O)(Nc1ccccc1)N(C)C (configuration not stated)	-	-	-	-	-	-
CCN(CC)C(=O)c1ccc2c(c1)C1C(Cl)C(Sc3ccccc3[N+](=O)[O-])CC1C(C(=O)O)N2 (configuration not stated)	-	-	+	-	-	90.5
CCC1(CCC(C)C)C(=O)NC(=O)N(c2ccccc2)C1=O (configuration not stated)	-	.	.	.	.	.
CN(C)P(=O)(CCl)Nc1ccccc1 (configuration not stated)	-	-	+	-	-	96.1
O=S1(=O)CCN(CCc2c[nH]c3ccccc23)CC1	-	-	+	-	-	+
Cn1cccc1/C=C1/C(=O)NC(=O)N(Cc2ccc(F)cc2)C1=O	-	-	+	-	-	?
S=C=Nc1ccccn1	-	61.2	-	-	-	-
CCOC(=O)[C@]12Cc3cc(Cl)ccc3[C@H]1N(C(C)C)C(=O)c1ccccc12	-	.	.	.	.	.
CCOC(=O)[C@]12Cc3ccccc3[C@H]1N(CCC(=O)OC)C(=O)c1cc(OC)ccc12	-	.	.	.	.	.
Cc1ccc(N2C(=O)NC(=O)C3(Cc4ccccc4N4CCN(c5ccccc5)CC43)C2=O)cc1 (configuration not stated)	-	72.5	-	-	-	-
CN1C(=O)C(=Cc2ccc(-c3cccc(Cl)c3)o2)C(=O)N(C)C1=O	.	-	-	.	-	-
SMILES	ABCB6 inh MLPCN	PHOSPHO1 inh	PABP FP inh	MLLE-PAM2 inh	AI-2 QS mod	eIF4H FP inh
O=C(c1ccc(-c2ccccc2)c(F)c1)C1CCCN(CCO)C1 (configuration not stated)	-	60.1	-	-	-	-
O=c1[nH]c(=O)n(C2CCCCC2)c(O)c1/C=N/N1CCCCC1c1cccnc1 (configuration not stated)	-	-	-	-	-	-
S=C(NCCc1ccccc1)N1Cc2cc(N3CCCCC3)ccc2-n2nncc2C1	-	.	.	-	.	.
O=C1NC(=O)N(Cc2ccco2)C(=O)/C1=C/c1cccn1CCOc1ccccc1Cl	-	-	+	-	-	?
O=C1NC(=O)C(=Cc2csc3ccccc23)C(=O)N1	-	-	-	40.7	-	-
CCN(CC)c1ccc(/C=C2\C(=O)NC(=O)N(Cc3ccco3)C2=O)cc1	-	-	-	-	-	?
Cc1cc(C)c(-n2c(O)c(/C=N/NC(=O)c3ccncc3)c(=O)[nH]c2=O)c(C)c1	-	-	+	-	-	57.3
O=c1[nH]c(=O)n(-c2cccc3ccccc23)c(O)c1/C=N/N1CCCCC1c1cccnc1 (configuration not stated)	-	-	+	-	-	89.0
COc1cc(OC)cc(C(=O)NC(=S)N2C[C@H]3C[C@H](C2)c2cccc(=O)n2C3)c1	-	-	-	-	-	-
O=C(NC(=S)N1C[C@H]2C[C@H](C1)c1cccc(=O)n1C2)c1ccc(Cl)cc1	-	-	-	42.4	-	-
COc1ccc(Cl)cc1C(=O)C1CCCN(CCO)C1 (configuration not stated)	-	-	-	-	-	-
CC(N)C(=O)OC(C)(C)Cc1ccc(Cl)cc1 (configuration not stated)	-	.	.	-	.	.
CCOC(=O)[C@]12Cc3c(cc(OC)c(OC)c3OC)[C@H]1N(CCC(=O)OC)C(=O)c1ccccc12	-	.	.	.	.	.
O=C(O)c1cccc2c1NC(c1cccc([N+](=O)[O-])c1)C1CC(Sc3ccccc3[N+](=O)[O-])C(Cl)C21 (configuration not stated)	-	-	-	-	-	81.7
CN1C(=O)NC(=O)/C(=C/c2ccc([N+](=O)[O-])o2)C1=O	.	-	+	.	-	?
Cc1ccc(Sc2ccc(C=C3C(=O)N(C)C(=O)N(C)C3=O)o2)cc1	-	-	+	-	-	?
O=C1NC(=O)N(c2ccccc2)C(=O)/C1=C\c1ccc([N+](=O)[O-])s1	.	-	?	.	-	?
CCOP(=O)(Cc1cc(C(C)=O)c(C)o1)OCC	-	-	-	40.1	-	-
CCc1nn2c(=O)c(F)c(N3CCNCC3)nc2s1	-	.	.	-	.	.
CCCC(=O)c1cc(CP(=O)(OCC)OCC)oc1C	-	-	-	-	-	-
c1ccc2c(CN3CCCCCC3)c[nH]c2c1	-	-	-	-	-	-
CCCCCN1C(=O)c2cc(OC)ccc2[C@@]2(C(=O)OCC)Cc3cc(Cl)ccc3[C@@H]12	-	.	.	.	.	.
COc1ccc(C(=O)C2CCCN(CC3CCCCC3)C2)cc1OC (configuration not stated)	-	.	.	-	.	.
Cc1cc2c(C(C)C)c(O)c(O)c(C=O)c2c(O)c1-c1c(C)cc2c(C(C)C)c(O)c(O)c(C=O)c2c1O	-	-	+	-	-	-
O=C1NC(=O)N(c2ccccc2)C(=O)/C1=C\c1ccc([N+](=O)[O-])o1	.	62.3	+	.	-	78.0
